ChEMBL document CHEMBL3433997, “St. Jude Leishmania screening dataset” (2016)

Assays:
Type in all cases: functional
[1] = molecular target: Solute carrier family 2, facilitated glucose transporter member 1 (Homo sapiens) (UniProt P11166); assay: ST_JUDE_LEISH: Cytotoxicity at 2uM final concentration against transgenic Leishmania Mexicana promastigotes LmGLUT1 that are glucose transport deficient and complemented with the human glucose transporter GLUT1. Activity is measured by DNA content using SYBR green in vitro
Solute carrier family 2, facilitated glucose transporter member 1 (Homo sapiens), sequence (P11166 whole entry): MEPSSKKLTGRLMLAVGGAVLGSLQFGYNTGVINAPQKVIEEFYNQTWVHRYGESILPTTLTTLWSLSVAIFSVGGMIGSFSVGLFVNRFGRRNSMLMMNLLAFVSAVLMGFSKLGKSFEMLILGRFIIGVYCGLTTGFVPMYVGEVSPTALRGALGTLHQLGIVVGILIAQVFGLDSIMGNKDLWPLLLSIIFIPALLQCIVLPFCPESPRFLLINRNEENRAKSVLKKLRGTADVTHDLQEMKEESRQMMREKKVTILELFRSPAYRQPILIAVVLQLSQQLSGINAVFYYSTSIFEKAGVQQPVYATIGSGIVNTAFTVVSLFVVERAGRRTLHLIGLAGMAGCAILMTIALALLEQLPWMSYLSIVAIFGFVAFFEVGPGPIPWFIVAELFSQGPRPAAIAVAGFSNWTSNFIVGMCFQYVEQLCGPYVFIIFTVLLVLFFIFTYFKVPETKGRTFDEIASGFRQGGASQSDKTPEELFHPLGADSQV

[2] = molecular target: Hexose transporter 1 (Plasmodium falciparum) (UniProt O97467); assay: ST_JUDE_LEISH: Cytotoxicity at 2uM final concentration against transgenic Leishmania Mexicana promastigotes LmPfHT that are glucose transport deficient and complemented with the Plasmodium falciparum hexose transporter. Activity is measured by DNA content using SYBR green in vitro
[3] = molecular target: Glucose transporter (Leishmania mexicana) (UniProt O61059); assay: ST_JUDE_LEISH: Cytotoxicity at 2uM final concentration against transgenic Leishmania Mexicana promastigotes LmGT2 that are glucose transport deficient and complemented with the L. Mexicana glucose transporter 2. Activity is measured by DNA content using SYBR green in vitro

SMILES	inhibition [1] [%]	inhibition [2] [%]	inhibition [3] [%]
CCN(CC)CCCSc1ccc(-c2ccc(SCCCN(CC)CC)cc2)cc1	88.5	91.5	78.2
O=[N+]([O-])c1cccc(NC(=S)N2CCCN(Cc3ccc(F)cc3F)CC2)c1	0.91	1	0.66
CC(=O)N(C)c1cccc(CNc2cc(C)nc(Nc3ccc(C)cc3)n2)c1	4.41	4.95	0.91
NC(=O)c1sc(-n2cnc3ccccc32)cc1OCc1ccccc1[N+](=O)[O-]	8.87	7.21	6.48
COc1cc(F)c2nccc([C@@H](O)CN3CCC(NCc4cc5c(cc4F)OCCO5)CC3)c2c1	1.5	0.69	-2.93
O=C(CSc1nc2ccccc2c(=O)n1CC1CCCO1)Nc1cc(C(F)(F)F)ccc1Cl (stereo unspecified)	9.97	9.45	6.14
C1=CN(Cc2ccccc2)C=CC1=C1C=Nc2ccccc21	12.1	10.4	8.71
O=C(CCNc1ccnc(NCC2CCCCC2)n1)Nc1ccccc1	7.25	5.25	3.46
Cc1onc(-c2ccccc2)c1-c1nc(NC2CCCC(C)C2)no1 (stereo unspecified)	2.36	-1.49	3.54
Cn1cnc2c(SCc3ccccc3OCc3ccccc3)ncnc21	6.91	5.44	4.68
CC1(C)NC(N)=NC(=N)N1OCOc1ccc(Cl)cc1	3.62	1.85	4.23
Cc1ccc(NC(=O)C(C)Sc2nnc(-c3ccccc3Br)[nH]2)cc1 (stereo unspecified)	-1.5	-2.48	-0.33
CN(C)CCOc1ccc(-c2cc(-c3ccc(Cl)c(O)c3)c(-c3ccnc(N)n3)o2)cc1	2.11	2.73	3.05
Cc1cc(C)cc(N2C(N)=NC(N)=NC2(C)C)c1	7.13	5.93	5.97
CN1CCN(Cc2cccc(-c3ccc4c(Nc5ccc(F)cc5Cl)ccnc4c3)c2)CC1	4.11	6.5	3.82
Nc1cccc(CNCc2cccc(-c3ccc(-c4nc5ccccc5[nH]4)cc3)c2)c1	-1.29	-0.89	-0.37
O=[N+]([O-])c1ccc(-c2ccc(C=NNc3nc(Nc4ccccc4)nc(Nc4ccccc4)n3)o2)cc1	0.91	-0.88	-1.48
CN(C)c1ccc(-c2nc3cc(N)ccc3[nH]2)cc1	-2.7	3.58	0.22
COc1cccc(CCc2nc3c(N4CCC(Cc5ccccc5)CC4)cccc3n2CC2CNCCO2)c1 (stereo unspecified)	9.36	9.47	8.5
CCSc1nnc(C2CCCN(CC(=O)Nc3cc(C(F)(F)F)ccc3Cl)C2)n1CC (stereo unspecified)	8.8	8.79	8.67
Cc1cccc2nc(-c3cccc(-c4cccc(NC(=O)c5c[nH]cn5)c4)c3)[nH]c12	1.5	0.24	-1.05
CC(C)(CNCc1cccc(Oc2cccc(C(F)(F)F)c2)c1)c1nc(-c2ccnc(N)n2)c(-c2ccc(Cl)c(O)c2)[nH]1	6.03	6.79	7.44
N#Cc1ccc(N[C@@H](CC2CCCCC2)C(=O)N[C@@H]2CCCc3ccccc32)c2ccccc12	0.46	1.88	0.82
CS(=O)(=O)c1ccc(CCNCc2ccc(-c3ccc(CN(C(=O)c4cccc(C#N)c4)C4CCN(Cc5ccccc5)CC4)cc3)nc2)cc1	5.06	4.14	5.74

SMILES	inhibition [1] [%]	inhibition [2] [%]	inhibition [3] [%]
CC(C)NCc1cccc(-c2ccc(NC(=O)c3ccc(F)cc3)cc2)c1	3.19	3.2	-0.76
CCc1ccc(Cc2cnc3nc(N)nc(N)c3c2C)cc1	8.4	13.2	8.26
CCN(CC)CCN(Cc1ccc(-c2ccc(Cl)s2)cc1)C(=O)Cn1c(CCc2cccc(F)c2F)nc(=O)c2ccccc21	3.75	3.7	2.15
Brc1ccc(Nc2nc(NCC3CCCO3)c3ccccc3n2)cc1 (stereo unspecified)	24.2	22.3	8.12
Cc1cc(N[C@@H](Cc2ccccc2)C(=O)NCc2cccc(F)c2)nc(NCC2CCCCC2)n1	-0.17	2.51	-1.9
Clc1ccc(CNc2ccnc(NCc3cccnc3N3CCCC3)n2)c(Cl)c1	12.9	7.88	3.44
CN1CCC(Oc2ccc(NC(=O)c3ccc4c(=O)n(Cc5ccccc5)cnc4c3)cc2Cl)CC1	32.8	57.4	8.76
COCCCNc1sc(S(=O)(=O)c2ccccc2)nc1S(=O)(=O)c1ccc(Cl)cc1	3.07	3.36	1.01
Fc1ccc(Nc2ccnc3cc(I)ccc23)c(Cl)c1	2.32	2.73	1.47
O=C(NCCSCc1c(F)cccc1Cl)c1cnc2c(c1)nc(-c1c[nH]c(-c3ccccc3)n1)n2CCc1c[nH]cn1	2.77	2.22	0.97
NC1CCCN(Cc2ccc(-c3ccc(-c4nc5cc(F)ccc5[nH]4)s3)cc2)C1 (stereo unspecified)	2.77	3.22	3.45
Cc1sc(N2CCN(C)CC2)nc1C(=O)Nc1ccc(F)cc1C(F)(F)F	4.38	2.2	3.75
CC1(C)NC(N)=NC(=N)N1OCCCCOc1ccc(Cl)cc1C1CCCCC1	18	26.4	11.5
FC(F)(F)c1ccc(COc2cc(Cl)ccc2Cn2ccnc2)cc1	14	9.99	7.28
Cn1cc(C(=O)Nc2cccc(-c3cccc(-c4nc5ccccc5[nH]4)c3)c2)n(C)c1=O	4.31	2.7	2.54
O=c1cc(NCCCNC2CCOc3c(I)cc(Cl)cc32)[nH]c2ccccc12 (stereo unspecified)	2.44	4.6	1.03
COc1cccc(Nc2nc(C)cc(NCc3ccc(-c4c(C)noc4C)cc3)n2)c1	14.8	13.4	3.73
COc1cccc(NC(=O)c2ccc(NCCCN3CCC(C)CC3)c([N+](=O)[O-])c2)c1	76.1	41.7	12.8
O=C(/C=C/c1ccccc1Cl)Nc1ccc(Br)c(OCCN2CCCCC2)c1	2.43	2.16	-0.1
CC[C@H](C)[C@H](NC(=O)[C@H](CC1CCCCC1)[C@H](CC)N(O)C=O)C(=O)Nc1ccccn1	8.41	8.39	8.25
Cc1cc(C(=O)CN2C(=O)NC3(CCOc4ccccc43)C2=O)c(C)n1Cc1ccco1 (stereo unspecified)	5.85	4.77	3.86
O=C(NCCCCN1CCN(c2ccc3c(c2)CCC3)CC1)c1ccc(NC(=O)c2ccc(Cl)cc2)cc1	55.3	38.1	24.9
O=C(C=Cc1cccs1)N(CCCn1ccnc1)c1nc2ccc(F)cc2s1	4.66	4.09	2.51
Cc1ccc(NC(=O)c2ccc(NCCCN3CC(C)CC(C)C3)c([N+](=O)[O-])c2)cc1F (stereo unspecified)	8.68	5.06	5.89

SMILES	inhibition [1] [%]	inhibition [2] [%]	inhibition [3] [%]
CN(C)CCN(C)Cc1ccc(-c2ccc3c(Nc4ccc(Oc5ccccc5)cc4)ccnc3c2)o1	0.78	2.26	2.63
N=C(NCCCCC1CCCCC1)c1cccc(C(=N)NCCCCC2CCCCC2)n1	0.33	0.98	0.14
O=C(N/C=N/c1cc([N+](=O)[O-])c(-c2cccnc2)n1-c1ccc(O)cc1)c1ccccc1	-0.13	-1.73	-1.68
CC(C)(NCc1ccc(OC(F)(F)F)cc1)c1nc(-c2ccc(Cl)c(O)c2)c(-c2ccncc2)[nH]1	-0.58	-0.36	1.94
CSC1=NC(C)(C)CC2(CC(c3cccc(C)c3)c3cc(Cl)c(O)cc3O2)N1 (stereo unspecified)	0.95	1	0.47
CCCN1CCN(CCCNC(=O)c2cc3c(Cl)nc4ccc(C)cc4c3s2)CC1	-1.56	1.08	-1.97
OCc1ccc2nc3c(cc2c1)-c1cccc2cccc-3c12	3.6	1.82	2.11
CCOc1ccccc1NC(=O)C(Sc1nc(C)cc(C)c1C#N)c1ccccc1 (stereo unspecified)	6.11	3.77	6.45
CCNc1cc(C(=O)N[C@@H](Cc2ccccc2)[C@H](O)CNC2CCCCC2)cc(N2CCCCS2(=O)=O)c1	8.15	4.98	7.3
Cc1noc(C)c1CN1Cc2ccccc2OC2(CCN(Cc3c[nH]c4cnccc34)CC2)C1	-0.38	-0.56	2.32
O=C1CC(C(=O)Nc2cccc(-c3cccc(-c4nc5ccccc5[nH]4)c3)c2)c2ccccc2N1 (stereo unspecified)	7.77	6.55	0.51
COc1cc(CNC[C@@H](O)[C@H](Cc2ccccc2)NC(=O)c2cc(OC(C)C)cc(N3CCCCS3(=O)=O)c2)cc(OC)c1	2.15	2.12	1.3
CNC(=O)c1cnc(Nc2ccc(N3CCN(C)CC3)cc2)nc1Nc1cccc(OC(C)C)c1	3.75	1.38	-7.72
CCCCCCN(CCCCCC)CC(O)c1cc(-c2ccc(Cl)cc2)nc2c(C)cc(C)cc12 (stereo unspecified)	8.61	6.85	8.75
Clc1ccc(-c2[nH]c3ccccc3c2CN2CCC(N3CCCCC3)CC2)cc1	15.2	14.7	15.2
C#CCNCc1ccc(-c2cccc(-c3nc4cccc(C)c4[nH]3)c2)cc1	6.77	4.1	3.18
O=C(Nc1ccc(CCNCCCc2ccccc2)cc1)Nc1ccc(Cl)c(Cl)c1	-0.55	-0.63	-1.86
C[C@H]1CN(Cc2cccc(-c3cc(CNC(=O)c4cccc(CN5CCN(CCOc6ccccc6)CC5)c4)ccc3F)c2)CCN1	0.77	0.96	2.94
COc1ccc(O)c(Cc2cnc3nc(N)[nH]c(=O)c3c2C)c1	1.02	0.5	4.01
ON=C1CCc2cc(-c3nc(-c4ccc(OCCN5CCCCC5)cc4)[nH]c3-c3ccncc3)ccc21	-1.78	-1.49	-1.7
Clc1ccc(-c2cnc3ccc(NCc4ccncc4)nn23)cc1	2.08	0.84	-0.5
Cc1ccc(C(=O)Nc2ccc(C)c(OC3CCN(CCC(C)C)C3)c2)cc1 (stereo unspecified)	8.1	8.98	5.85
O=C(NCc1cccnc1)C(c1cc2ccccc2o1)N1CCN(C(c2ccccc2)c2ccccc2)CC1 (stereo unspecified)	1.36	2.1	0.65
CCN(CC)CCN(Cc1ccc(-c2ccc(C(F)(F)F)cc2)cc1)C(=O)Cn1c(CCc2ccc(F)c(F)c2)nc(=O)c2ccccc21	1.89	0.22	1.08
